Source: PubChem BioAssay (National Center for Advancing Translational Sciences (NCATS))
A selection: hits, their analogues and other compounds. The true share with any hit is near 0.8%.
Glioma ERSR ind = induces the endoplasmic reticulum stress response in human glioma cells; AID 602332; Potency, µM, for the others: at the top dose activation, hits mostly activators; U87-MG GRP78 promoter luciferase reporter, 16 h; hit rate 0.02% among 420,000; active means well fitted activation curve with a large enough effect; inconclusive means small, poorly fitted or top-dose-only effect; inactive means no such curve, though single readings can be large or run the other way; further: potency means the concentration at half of the fitted maximal effect; series mostly up to about 76 µM; % of control where 0% means no effect; nearly all actives have a fitted effect of over 35% in size
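Stably transfected U87-MG glioma cells carrying a GRP78-based luciferase sensor; 16 h compound incubation. Luminescence end-point read 10 min after Bright-Glo addition at room temperature.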
TRHR PAM = TRH receptor (human) allosteric enhancement. TRHR cells, fluo-8 calcium fluorescence, EC20 TRH enhancement. enhancement, % at 2 µM. hit rate 0.66% among 360,000; in the data active means enhancement above about 30%; further: 0% is about no effect
Target sequence (P34981 whole entry, looked up): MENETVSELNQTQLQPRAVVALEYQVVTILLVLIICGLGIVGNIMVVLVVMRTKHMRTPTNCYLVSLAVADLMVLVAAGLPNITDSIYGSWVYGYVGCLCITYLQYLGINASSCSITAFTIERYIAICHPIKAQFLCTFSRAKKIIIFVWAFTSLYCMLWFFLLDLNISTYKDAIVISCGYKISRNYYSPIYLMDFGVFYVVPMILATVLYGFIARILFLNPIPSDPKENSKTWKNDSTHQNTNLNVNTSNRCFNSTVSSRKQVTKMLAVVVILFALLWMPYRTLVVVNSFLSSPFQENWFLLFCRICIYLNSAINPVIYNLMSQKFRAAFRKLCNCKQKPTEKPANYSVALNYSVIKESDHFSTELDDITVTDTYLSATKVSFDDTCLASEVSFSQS
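Enhancer read-out: after compound pinning and an initial kinetic agonist-mode read, an EC20 of TRH (10 nM final) was injected and fluo-8 calcium signal (Ex 480/Em 530) followed at 1 s/cycle for 100 cycles in TRHR-expressing cells.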
TRPML1 blocker = human mucolipin-1 channel inhibition. Q9GZU1. TRPML1-inducible cells, Ca2+ dye fluorescence, FDSS; stronger effect = lower value; inhibition of EC80 agonist-evoked calcium signal. hit rate 0.02% among 390,000. activity change, negative = inhibition, % (concentration not given with the values); in the data active means activity change below about -50%; inconclusive means between about -30% and that limit;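 further: stimulus is agonist 54-4 at its EC80 concentration; on the % scale 0 is the no-effect control and ±100 the full control effect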
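Tet-induced TRPML1-DL cells loaded with Ca8 no-wash calcium dye were read kinetically on FDSS. Compound addition was followed by EC80 agonist 54-4 (4 uM final); inhibition was read over 110 s.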
TRHR agonist = activates the human TRH receptor; P34981; AID 493084; TRHR cells, calcium flux fluo-8, FDSS agonist mode; hit rate 0.18% among 360,000; activation, % at 2 µM; in the data active means activation above about 30%; further: 0% is about no effect
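In this calcium-flux screen, cells bearing human TRHR are dye-loaded with fluo-8, baselined for 10 cycles, then exposed to library compounds; positive kinetic calcium responses during the agonist phase mark hits, with TRH as control.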
TRPML1 agonist = activates the human TRPML1 channel; Q9GZU1; TRPML1-expressing cells, Ca2+ dye fluorescence, FDSS; activation, % (test concentration not listed); hit rate 0.12% among 410,000; in the data active means activation above about 50%; inconclusive means mostly about 30% to 49%; further: 0% is about no effect
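Kinetic FDSS Ca2+ read in Tet-induced TRPML1-DL cells (ABD Ca8 dye plus quencher, 45-90 min RT loading): baseline, then compound, then 110 s agonist window; EC80 agonist 54-4 at 4uM final added afterwards for a 110 s antagonist window.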
An asterisk follows results filed as active; u = inconclusive; x = no result given; ! = not active in a repeat.

SMILES | Glioma ERSR ind | TRHR PAM | TRPML1 blocker | TRHR agonist | TRPML1 agonist
COc1ccc(-c2nc3ccccc3s2)cc1NC(=O)c1ccccc1OC | 1% | 34* | -1 | -1 | 0
CC(=O)Nc1ccc(N2CCN(c3ccc(F)cc3)CC2)cc1 | -1% | 33* | 6 | 0 | 1
COc1ccc(C(=O)c2sc3nc(C)cc(-c4cccs4)c3c2N)cc1OC | -2% | -12 | -21 | 21 | 52*
COc1ccccc1-c1cc(C(=O)N/N=C/c2sccc2C)c2ccccc2n1 | -2% | 2 | 2 | 2 | 0
Cn1nnc(NC(=O)c2cccs2)n1 | 0% | -2 | -7 | 0 | 0
Cn1cccc1/C=N\NC(=O)C1COc2ccccc2O1 (configuration not stated) | -1% | -5 | -7 | 0 | 85*
C=CCn1cc(C(=O)N2CCN(C)CC2)c(=O)c2cc(S(=O)(=O)N3CCCC3)ccc21 | -3% | -3 | 9 | 0 | 0
Cc1cc2c(cc1C)NC(c1c(C)n(C)n(-c3ccccc3)c1=O)C1=C(CC(C)(C)CC1=O)N2 (configuration not stated) | -1% | 1 | 10 | 43* | u
CCCc1cc(=O)[nH]c(SCC(=O)c2[nH]c(C)c(C(=O)OCC)c2C)n1 | -1% | 31* | -3 | 0 | 1
C/C(=C\COc1cc(=O)[nH]c2ccccc12)CCC(O)C(C)(C)O (configuration not stated) | -4% | 32* | x | 0 | x
Cc1ncc2c(c1CNS(=O)(=O)N(C)C)CCN(C(=O)c1ccc(F)cc1Cl)C2 | -1% | x | x | x | x
Cc1nc2nc(-c3ccccc3)cn2nc1C | -7% | 3 | -1 | 1 | 0
Cc1ccccc1NC(=O)Nc1nnc(Cc2ccc([N+](=O)[O-])cc2)s1 | -5% | 40* | 16 | 1 | 0
CCOC(=O)c1oc2ccc(S(=O)(=O)n3nc(-c4ccc(C)cc4)cc3N)cc2c1C | -2% | 42*! | -11 | 1 | -1
O=C(c1cccnc1)C1CCCN(Cc2ccc3c(c2)CN(C(=O)c2ccc4[nH]ccc4c2)CCO3)C1 (configuration not stated) | -6% | x | x | x | x
Cc1ccnn1CC(=O)N1CCOc2c(cc(-c3csc4ccccc34)cc2OC2CCOC2)C1 (configuration not stated) | -3% | x | x | x | x
CN(C)c1ccc(/C=C/C(=O)c2ccc(O)cc2)cc1 | 6% | x | -20 | x | 87*
NC(=O)CSc1nnc(-c2cccs2)n1-c1ccccc1 | -1% | 15 | -8 | 0 | 2
O=C(Cc1cccs1)N=Nc1c(O)[nH]c2ccc(Br)cc12 | 2% | 1 | -6 | 0 | 3
COc1ccc(CN2CCOc3ccc(C(O)c4cccnc4)cc3C2)c(OC)c1OC (configuration not stated) | -6% | x | x | x | x
Cc1cc(=O)c(C(=O)N(C)CCc2ccccn2)c2n1-c1ccccc1SC(c1ccsc1)C2 (configuration not stated) | -4% | x | x | x | x
O=C(Cn1cccn1)N1CCOc2c(cc(-c3ncc(C(F)(F)F)cc3Cl)cc2OCC2CCCO2)C1 (configuration not stated) | -5% | x | x | x | x
Cc1c(NS(=O)(=O)c2cccc([N+](=O)[O-])c2)c(=O)n(-c2ccccc2)n1C | -3% | 3 | -1 | 0 | -1
CC(=O)Nc1ccc(NS(=O)(=O)c2ccc3c(c2)CC(C)N3C(=O)C2CCC2)cc1 (configuration not stated) | -1% | 46* | -3 | 0 | -1
COC(=O)C1CCN(Cc2ccc3c(c2)CN(C(=O)C2Cc4ccccc4O2)CCO3)CC1 (configuration not stated) | -7% | x | x | x | x
SMILES | Glioma ERSR ind | TRHR PAM | TRPML1 blocker | TRHR agonist | TRPML1 agonist
Cc1cc(C)cc(N=Cc2[nH]c3ccc(Br)c(Cl)c3c2O)c1 | 15% | 1 | -7 | 36* | 10
Cc1c(NC(=O)c2cc(-c3ccc(Cl)cc3)on2)c(=O)n(-c2ccccc2)n1C | 3% | 30*! | 9 | -1 | -1
CCCOc1ccccc1C1C(C(=O)Nc2ccccc2)=C(C)Nc2nnnn21 (configuration not stated) | -1% | 49* | 1 | -1 | 9
Cc1cc(N2CCOCC2)nc(NCc2ccccc2)n1 | -1% | -1 | -7 | 0 | 80*
Cc1ccc(CN2CCOc3ccc(CN4CCC(Oc5cccnc5)CC4)cc3C2)o1 | -4% | x | x | x | x
Cc1ccc2nc(N3CCCCCC3)c(CN(CC3CCCO3)C(=O)c3cncs3)cc2c1 (configuration not stated) | -5% | x | x | x | x
